Screening data (PubChem BioAssay)
Shown are actives, neighbours in structure and some others; about 11% of the full set was active somewhere.
MCF10A rereplic: induces DNA re-replication in MCF 10a normal breast cells. AID 624296. Potency, µM (top dose mostly 46.1 µM), hits mostly activators. MCF 10A DNA re-replication, Hoechst nuclear intensity, 48 h. 2.9% of 350,000 active; also: nearly all actives have a fitted effect of over 50% in size
SW480 rerep: induces DNA re-replication in SW480 colon adenocarcinoma cells. SW480 DNA re-replication, Hoechst DNA content imaging, 48 h. Potency, µM (doses to about 46.1 µM), actives largely listed as activators. 1.8% of 340,000 active; also: nearly all actives have a fitted effect of over 55% in size
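Image-based read-out: total Hoechst fluorescence of nuclei (405 nm excitation, 500-530 nm emission), with hits raising the fraction of high-intensity nuclei. SW480 colon cells incubated 48 hr with compounds at 37 C.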
RORgamma inh: ROR gamma (mouse) transcription inhibition. 5.4% of 310,000 active. Drosophila S2 Gal4-RORgamma UAS-luciferase reporter, 20 h. Potency, µM (top dose mostly 53.6 µM), actives largely listed as inhibitors; also: nearly all actives have a fitted effect of over 60% in size
Target sequence (P51450 whole entry, looked up, the tested form may be a part): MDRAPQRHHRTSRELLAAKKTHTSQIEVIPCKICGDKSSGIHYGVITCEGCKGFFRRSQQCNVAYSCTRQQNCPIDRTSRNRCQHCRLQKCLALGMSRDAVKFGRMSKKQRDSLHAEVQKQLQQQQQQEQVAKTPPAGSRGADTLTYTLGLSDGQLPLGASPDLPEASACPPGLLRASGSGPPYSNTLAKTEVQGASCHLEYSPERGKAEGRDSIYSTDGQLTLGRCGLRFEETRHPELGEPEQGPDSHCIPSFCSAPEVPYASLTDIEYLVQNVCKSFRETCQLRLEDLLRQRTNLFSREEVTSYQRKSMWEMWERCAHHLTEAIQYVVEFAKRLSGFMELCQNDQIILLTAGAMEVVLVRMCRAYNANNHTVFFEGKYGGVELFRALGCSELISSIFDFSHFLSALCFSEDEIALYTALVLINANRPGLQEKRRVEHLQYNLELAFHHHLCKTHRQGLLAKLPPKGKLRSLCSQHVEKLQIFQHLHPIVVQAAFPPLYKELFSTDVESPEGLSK
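Stably transfected Drosophila Schneider cells are the test system, with ROR gamma fused to Gal4 and luciferase under UAS control; luminescence is read after 20 hr of 700 uM copper sulfate induction at ambient temperature.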
IL-1B inflam inh: blocks inflammasome-driven IL-1 beta release | THP-1 LPS/ATP IL-1B secretion, AlphaLISA, 16 h; stronger effect = lower value | activity change, % at 57.5 µM | 4.7% of 360,000 active; in the data active = activity change below about -50%; inconclusive = mostly about -30% to -49%
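Secreted IL-1B measured by AlphaLISA bead assay after 16 h compound exposure of THP-1 cells; compounds (final up to 57.5 uM) added 1 h before LPS (250 ng/mL) and ATP (1.25 mM) stimulation; lower signal means less secretion.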
Gal4-VP16 FLuc: inhibits Gal4-VP16 luciferase reporter, ROR gamma counter-screen | Drosophila S2 Gal4-VP16 UAS-luciferase, luminescence, 20 h | Potency, µM (series often up to 53.6 µM), hits mostly inhibitors | 3.5% of 310,000 active;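 also: Gal4-VP16 expression switched on by copper sulfate through the metallothionein promoter; nearly all actives have a fitted effect of over 50% in size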
Hits are given with their value. Unless noted, calls follow the shape of the dose curve; as a rule, active = well fitted curve in the direction sought with a large enough effect; inconclusive = small, poorly fitted or top-dose-only effect, or another doubt; inactive = no such curve, though single readings can be large; an effect the other way counts as inactive or inconclusive.

How did NC(=O)C(c1cccc(Cl)c1)c1ncc(C(F)(F)F)cc1Cl (centres undefined) do in these assays?
MCF10A rereplic: inactive; SW480 rerep: inactive; RORgamma inh: inactive; IL-1B inflam inh: inactive; Gal4-VP16 FLuc: inactive

Results for Cc1ccnc(NC(=O)/C=C/c2cccs2)c1 ?
MCF10A rereplic: inconclusive; SW480 rerep: inconclusive; RORgamma inh: 8.9µM; IL-1B inflam inh: -98; Gal4-VP16 FLuc: 13µM

What do the screens show for `O=C1CN(C(=O)CSc2nnnn2-c2ccc(Cl)cc2)c2ccccc2N1`?
MCF10A rereplic: inactive; SW480 rerep: inactive; RORgamma inh: 3.55µM; IL-1B inflam inh: inactive; Gal4-VP16 FLuc: inactive

What do the screens show for `O=c1c(-c2cc(F)cc(F)c2)nc2cnc(N3CCNCC3)nc2n1Cc1ccc(F)cc1`?
RORgamma inh: 3.2µM; Gal4-VP16 FLuc: 4.5µM

How did CC1(C(=O)O)CCCN(C(=O)c2ccc3c(c2)C(C)(C)CCC3(C)C)C1 (centres undefined) do in these assays?
IL-1B inflam inh: inactive

Results for CCN(CC)S(=O)(=O)c1ccc(C(=O)NC(=S)N(CCC#N)Cc2cccnc2)cc1 ?
MCF10A rereplic: inactive; SW480 rerep: inactive; RORgamma inh: 3.55µM; IL-1B inflam inh: inactive; Gal4-VP16 FLuc: 11.2µM

How did COc1ccccc1-c1nccc(NCc2cccc(C)c2)n1 do in these assays?
RORgamma inh: inactive; Gal4-VP16 FLuc: inconclusive

How did OCC1(Cc2ccccc2)CCN(C2CCN(c3ccc(F)c(F)c3)CC2)CC1 do in these assays?
MCF10A rereplic: inconclusive; SW480 rerep: inactive; RORgamma inh: inactive; IL-1B inflam inh: -118; Gal4-VP16 FLuc: inactive

How did COC(=O)C1=CN(c2ccc(C(C)(C)C)cc2)C(N)=C(C#N)C1c1cccc([N+](=O)[O-])c1 (centres undefined) do in these assays?
IL-1B inflam inh: inactive

What do the screens show for `O=C(Nc1ccc(N2CCN(C(=O)c3ccco3)CC2)c(Cl)c1)c1c(F)c(F)c(F)c(F)c1F`?
MCF10A rereplic: inconclusive; SW480 rerep: inconclusive; RORgamma inh: inactive; IL-1B inflam inh: -90; Gal4-VP16 FLuc: inconclusive

Results for Nc1nc(NCC2CCCO2)nc(Nc2ccccc2)c1[N+](=O)[O-] (centres undefined) ?
MCF10A rereplic: inactive; SW480 rerep: inactive; RORgamma inh: inactive; IL-1B inflam inh: inactive; Gal4-VP16 FLuc: inconclusive

How did COc1ccc2c(=O)c(C)c(-c3ccccc3)oc2c1CN(C)C do in these assays?
MCF10A rereplic: inactive; SW480 rerep: inactive; RORgamma inh: inactive; Gal4-VP16 FLuc: inactive

How did C[C@H]1CN([C@@H](C)CO)C(=O)CCCn2cc(nn2)CO[C@@H]1CN(C)C(=O)Nc1ccc(C(F)(F)F)cc1 do in these assays?
IL-1B inflam inh: inactive

Results for CCC(=O)NC(c1ccc(C)cc1)c1cc([N+](=O)[O-])c2cccnc2c1O (centres undefined) ?
MCF10A rereplic: inconclusive; SW480 rerep: inconclusive; RORgamma inh: 2.51µM; IL-1B inflam inh: inactive; Gal4-VP16 FLuc: 2.82µM

Results for O=C(Nc1ccccc1F)Nc1ccccc1Br ?
MCF10A rereplic: inactive; SW480 rerep: inactive; RORgamma inh: inactive; IL-1B inflam inh: inactive; Gal4-VP16 FLuc: inconclusive

How did Cn1c(SCC(=O)NCCc2ccccc2)ncc(C(=O)Nc2ccccc2)c1=O do in these assays?
MCF10A rereplic: inactive; SW480 rerep: inactive; IL-1B inflam inh: inactive

How did Cc1ccc(S(=O)(=O)CCC(=O)NCCc2ccc(Cl)cc2)cc1 do in these assays?
MCF10A rereplic: inactive; SW480 rerep: inactive; RORgamma inh: inactive; IL-1B inflam inh: inactive; Gal4-VP16 FLuc: inactive

What do the screens show for `Cc1ccc(NC(=O)/C=C/c2ccc([N+](=O)[O-])s2)c(C)c1`?
MCF10A rereplic: 1.6µM; SW480 rerep: 4.6µM; RORgamma inh: inactive; IL-1B inflam inh: -96; Gal4-VP16 FLuc: inactive

How did CCOC(=O)C1CCN(C(=O)C2(NC(=O)NC3CCCCC3)CCCCC2)CC1 do in these assays?
MCF10A rereplic: inactive; SW480 rerep: inactive; RORgamma inh: inactive; IL-1B inflam inh: inactive; Gal4-VP16 FLuc: inactive

Results for O=C(COC(=O)CNC(=O)c1ccc([N+](=O)[O-])o1)Nc1ncc(Cl)cc1Cl ?
MCF10A rereplic: inconclusive; SW480 rerep: inactive; IL-1B inflam inh: -92

Results for COc1ccc([C@H]2CC(=O)C=C(c3ccc(Cl)c(C(F)(F)F)c3)C2)cc1 ?
MCF10A rereplic: inactive; SW480 rerep: inactive; IL-1B inflam inh: inactive

Results for C[C@@H](C(=O)Nc1nc(-c2ccccn2)cs1)N1C(=O)C2CCCCC2C1=O (some centres undefined) ?
MCF10A rereplic: inconclusive; SW480 rerep: inactive; RORgamma inh: 13µM; IL-1B inflam inh: inactive; Gal4-VP16 FLuc: inconclusive
